We go through 40 compounds from PubChem BioAssay (NCI).

The panel holds about 83,000 compounds, 20% with a hit somewhere; the sample as a whole holds those more often.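 The endpoint reported here, percent growth, reads 100 for growth as untreated, 0 for no net growth and -100 for all cells dead.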 Values without a mark were called inactive. Calls of active or inactive are those of the source.

The experiment has as its system NCI-H23 lung. As to the kind of experiment: NCI-60 one-dose screen, 48 h (100 = growth as untreated, 0 = no growth, -100 = all killed). The conditions noted are these: 10 µM unless noted. Here is the method:
Growth inhibition of the NCI-H23 human Non-Small Cell Lung tumor cell line is measured as a screen for anti-cancer activity. Cells are grown in 96 well plates and exposed to the test compound for 48 hours. Compounds are tested at a single concentration, which is 10^-5 M for most compounds. The reported endpoint is percent growth (GI% or GIPRCNT), where numbers from 0 - 100% represent growth inhibition, and numbers from -100% - 0 represent cell death. For example, a value of 40 represents 60% growth inhibition. A value of 0 means no net growth occurred over the course of the experiment. A value of -40 indicates 40% of cells at the beginning of the experiment died by the end of the experiment. A value of -100 means all cells are dead at the end of the experiment.
NCI-60 Human Tumor Cell Lines Screen was performed using the standard one-dose NCI protocol, which is described in more detail at https://dtp.cancer.gov/discovery_development/nci-60/default.htm.
Compounds with GIPRCNT values below 10 were considered active. Activity score was based on GIPRCNT using the following formula: […]
Score is 0 for GIPRCNT values of 100 or above, 50 for GIPRCNT values of 0, and 100 for GIPRCNT values of -100.
`COC1=CC(c2ccc[nH]2)=N/C1=C\c1[nH]c(C)c(CC(=O)OCc2ccccc2)c1C`: the growth is 6.16% (active).
As for `O=c1nc(Nc2nc3ccccc3s2)[nH]c(=O)c2ccccc12`, the figure is 99.1%.
As for `O=C1C(Cl)=C(NCCN2CCOCC2)C(=O)c2ncccc21`, the figure is -41.8% (active); as for `N#C/C(=C\c1ccc(Br)cc1)c1cc2ccccc2[nH]1`, 92.1%.
To `Cc1ccc2nc(Cl)c(Cn3nnnc3SCc3ccccc3)cc2c1` belongs 91.8%; to `O=P(O)(O)OCC1OC(n2cnc3c(NCc4ccccc4)ncnc32)C(O)C1O` (stereo not given), 17.8%.
`O=C(Nc1ccc(F)cc1)Nc1ccccc1CNc1nc(Nc2ccc(OCCN3CCCC3)cc2)ncc1Cl`: the growth was 60.8%.
As for `CC[C@H](CC[C@@H](C)[C@H]1CC[C@H]2[C@@H]3CC[C@@H]4CC(=O)/C(=C\c5ccncc5)C[C@]4(C)[C@H]3CC[C@]12C)C(C)C`, the figure is 99.4%; as for `COc1cc2c(/C=C3\C(=O)Nc4ccccc43)c(C(=O)O)[nH]c2cc1C`, 82.5%; as for `CC(C)c1ccc(C(=O)Nc2sc3cc(O)ccc3c2C#N)cc1`, 46.2%.
To `COc1ccc(/C=C/C(=O)c2ccc(NC(=O)CSc3nnc(-c4cc(-c5ccccc5)nc5ccccc45)n3-c3ccccc3)cc2)cc1` belongs 93.2%.
With `CCCCCCCCCCCCCCCCCCOc1ccccc1CC(=O)NCC[N+]1(C)CCOCC1`, the growth was 67.8%.
As for `N#Cc1c(-c2ccccc2)nc2c(c(-c3ccccc3)nn2-c2ccccc2)c1-c1ccc(N2CCOCC2)cc1`, the figure is 96.9%; as for `Oc1c(I)cc(-c2nc3ccccc3s2)cc1CN(Cc1ccccn1)Cc1ccccn1`, 18.3%; as for `C=C(c1ccc(C(=O)O)cn1)c1cc2c(cc1C)C(C)(C)CCC2(C)C`, 80.3%.
`Cc1ccc(/C=C/C(=O)c2ccc(NC(=O)CSc3nc4c([nH]3)c(=O)n(C)c(=O)n4C)cc2)c(C)c1`: the growth was 57.9%.
As for `COc1cc(-c2nc(SCCC(C)C)nc(N3CCOCC3)c2C#N)cc(OC)c1OC`, the figure is 74.2%; as for `O=C(Nc1cccnc1Nc1ccc(Cl)cc1)c1cn(Cc2ccc(F)cc2)nn1`, 99.4%; as for `CS(=O)(=O)Nc1cc(-c2ccc3ncnc(Nc4ccc5c(cnn5Cc5cccnc5)c4)c3c2)cnc1Cl`, 55.8%.
With `CCOC(=O)C1=C(C)N=C2SC=C(c3ccccc3)N2[C@H]1c1cn[nH]c1-c1ccc(Cl)cc1`, the growth was 51.2%.
With `CCCCCn1sc(=O)n(Cc2ccc(CNC(=O)OCc3ccc4c(Cl)cc(Cl)c(O)c4n3)cc2)c1=O`, the growth is 73.2%.
To `COc1ccc(NC(=O)c2cccc(C3CCc4c(cc(OC)c(OC)c4OC)O3)c2)cc1` (stereo not given) belongs 52.1%; to `CCN(C(=O)N1CCN(c2cc3c(cc2F)c(=O)c(C(=O)O)cn3C2CC2)CC1)c1nc(-c2ccc(C)cc2)cs1`, 6.95% (active).
In the case of `COc1ccc(-c2oc(=O)ccc2-c2cc(OC)c(OC)c(OC)c2)cc1O`, the growth was 49%.
For `Nc1c(C(=O)Nc2cccc3ncccc23)sc2nc3c(cc12)C(=O)CCC3`, the growth is 53.8%.
As for `COC(=O)Cc1nc(C#N)c(N(C)C)o1`, the figure is 95.4%; as for `O=C1/C(=C/c2ccc(C(F)(F)F)cc2)COc2ccc(O)cc21`, 98%.
As for `CC/C=C1/C(=O)C=C[C@@H]1C/C=C\CCCC(=O)OC`, the figure is 74.8%; as for `O=C(CN1C(=O)/C(=C/c2ccco2)SC1=S)NCCc1c[nH]c2ccc(F)cc12`, 94.7%; as for `CN1CCN(Cc2cc(NC(=O)c3cccc(C#Cc4cccc5[nH]nc(N)c45)c3)cc(C(F)(F)F)c2)CC1`, 41.3%.
As for `CCCCNC1=C(OCC)C(=O)c2ccccc2C1=O`, the figure is 83.5%; as for `Fc1ccc2c(c1)c(-c1nc(-c3c[nH]c4ncccc34)cs1)cn2CCCN1CCOCC1`, 76%; as for `CC1(C)CC2=C3C=C[C@@H]4[C@@]5(C)CC[C@H](O)C(C)(C)[C@@H]5CC[C@@]4(C)[C@]3(C)CC[C@@]2(C(=O)O)CC1=O`, 41.2%.
Regarding `CC(=O)Nc1c(Cl)cc(Cl)c2c1Cc1cc([N+](=O)[O-])ccc1-2`, the growth was 94.6%.
In the case of `CCC/C(=N\NC(N)=O)C(OC)OC`, the growth is 99.9%.
With `COc1cc2nc(Nc3cccc(F)c3)nc(Nc3cc(C)[nH]n3)c2cc1OC`, the growth is -71.2% [20 µM] (active).
As for `COc1cc(C2Cc3ncccc3-c3[nH]c(=O)c4cccnc4c32)cc(OC)c1OC` (stereo not given), the figure is 35.3%.
Take `Cc1ccccc1CNc1c2ccccc2nc2ccccc12`: the growth was 23.4%.
As for `CCOC(=O)c1c2c(n3c1NCC3)-c1ccccc1C2=O`, the figure is 99%; as for `O=c1[nH]cnc2c1C(c1ccc(Br)cc1)c1sc3c(F)cccc3c1O2` (stereo not given), 92.8%.
